Source: PubChem
CYP2C19 inh: blockers of cytochrome P450 2C19 activity – biochemical, luminescence, ADME assay, primary screen; P33261; CYP2C19 Supersomes, luciferin-H EGE luminescence, 30 min; inhibition, % at 5 µM; 21% of 96,000 active;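 active = CYP2C19 inhibition above a set limit at 5 µM in the primary screen, cut at about 50% in these data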;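 also: plate controls were negative control wells for no effect and 2.5 mM tranylcypromine positive control for full effect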
Target sequence (P33261 whole entry, looked up): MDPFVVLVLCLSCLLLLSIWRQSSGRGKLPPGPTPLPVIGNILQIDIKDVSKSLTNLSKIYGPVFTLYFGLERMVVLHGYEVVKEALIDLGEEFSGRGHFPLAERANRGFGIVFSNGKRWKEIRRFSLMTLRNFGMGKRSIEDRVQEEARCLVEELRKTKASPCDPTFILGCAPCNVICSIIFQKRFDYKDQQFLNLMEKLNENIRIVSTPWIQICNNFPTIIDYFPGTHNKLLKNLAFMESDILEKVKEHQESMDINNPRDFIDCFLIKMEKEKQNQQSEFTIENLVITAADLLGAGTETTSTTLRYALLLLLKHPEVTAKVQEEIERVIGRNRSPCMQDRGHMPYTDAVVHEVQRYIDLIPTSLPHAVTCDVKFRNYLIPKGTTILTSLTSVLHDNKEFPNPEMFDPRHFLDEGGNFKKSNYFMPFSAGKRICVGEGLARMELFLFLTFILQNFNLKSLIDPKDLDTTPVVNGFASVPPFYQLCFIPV
CYP2C9 inh: blockers of cytochrome P450 2C9 activity – biochemical, luminescence, ADME assay, primary screen. CYP2C9 Supersomes, luciferin-H conversion. AID 777, 2007. P11712. inhibition, % at 5 µM. 20% of 96,000 active;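 active = blocking of liver enzyme CYP2C9 beyond about 50% at 5 µM, limit read from the data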
CYP2C9 act: human CYP2C9 activators, primary screen, biochemical, luminescence | recombinant CYP2C9, luciferin-H conversion; hits give high values; factor 1 = untreated enzyme, 0 = blocked | 1.4% of 96,000 active | AID 1024, 2008 | activation factor at 5 µM | Cytochrome P450 2C9 (Homo sapiens), P11712;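 active = activation factor of 2 or more for CYP2C9 at a 5 µM dose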;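 also: 0 = sulfaphenazole-blocked wells and 1 = vehicle-only wells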
CYP2C19 activ: human CYP2C19 activators, primary screen, biochemical, luminescence; Cytochrome P450 2C19 (Homo sapiens), P33261; recombinant CYP2C19, luciferin-H EGE luminescence; hits give high values; 0 = fully inhibited enzyme, 1 = untreated enzyme; activation factor at 5 µM; 96,000 tested, under 10 active;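 active = activation factor of at least 2 at 5 µM in the primary screen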;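 also: 0 = wells with 2.5 mM tranylcypromine and 1 = vehicle-only wells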
Cav3 T inh: Cav3.2 calcium influx blockers – cell-based, Fluo-4 calcium fluorescence, FDSS, MLSMR library, primary screen. Voltage-dependent T-type calcium channel subunit alpha-1H (Homo sapiens), O95180. Cav3.2-expressing cells; hits give low values. B-score at 10 µM. 4% of 100,000 active;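 active = single-dose well whose peak fluorescence ratio is a statistical outlier from its plate by either plate-standardised score or position-corrected B-score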
Active calls of the source: *; nt = no result shown. Hits are enriched below; roughly 27% of the tested compounds scored in any of these assays.

SMILES	CYP2C19 inh	CYP2C9 inh	CYP2C9 act	CYP2C19 activ	Cav3 T inh
COc1cc(NC2c3ccccc3C(=O)N2c2ccc(C)cn2)cc(OC)c1OC (centres undefined)	46.1	37.7	0.6	0.5	0.00124
CC(CC(=O)O)CC(=O)Nc1ccc(S(N)(=O)=O)cc1 (centres undefined)	-15.5	-14.1	1.1	1.2	-0.0775
CCOc1ccc(-c2[nH]ncc2Oc2ccccc2OCC)c(O)c1	90.4*	88.2*	0.1	0.1	-2.83
CCOc1ccc(C(=O)O)cn1	nt	nt	nt	nt	1.66
CC[C@@H](C)C(NC(=O)OC(C)(C)C)c1cn([C@@H](Cc2cc3ccccc3[nH]2)C(=O)N2CCN(C(=O)OC(C)(C)C)CC2)nn1 (some centres undefined)	nt	nt	nt	nt	-1.91
O=C(c1ccc(F)cc1)c1cc2ccccc2o1	46.3	11.0	0.9	0.5	-0.896
COC(=O)CSc1nnc(CNc2ccc(Cl)cc2)n1Cc1ccccc1	96.6*	92.3*	0.1	0	0.077
O=C(NC(=S)Nc1ccc(C(=O)N2CCOCC2)cc1)c1ccc([N+](=O)[O-])cc1	17.6	4.3	1	0.8	0.59
Cc1ccc(C2=[N+]([O-])C3(CCCCC/C3=N\NC(N)=S)N(O)C2(C)C)o1 (centres undefined)	12.9	74.4*	0.3	0.9	nt
Cc1cc(NC(=O)CSc2cn(CCNC(=O)c3ccc(Cl)cc3)c3ccccc23)no1	34.2	46.0	0.5	0.7	-6.13*
CC(C)CC(=O)NC(=S)Nc1nc(-c2cccc3ccccc23)cs1	41.5	57.2*	0.4	0.6	-0.477
Cc1ccccc1NC(=O)CSc1nnc(Cc2cccn2C)n1-c1ccc(F)cc1	2.5	14.2	0.9	1	-1.43
Cc1ccc([N+](=O)[O-])cc1NC(=O)CCCOc1ccccc1	31.4	-129.7	2.3*	0.7	-1.87
COC(=O)C(C)Sc1nc2c(c(=O)[nH]c(=O)n2C)n1CCCc1ccccc1 (centres undefined)	29.6	14.7	0.9	0.7	2.25
Cc1cc(N2CCC(C(=O)Nc3ccc(F)cc3)CC2)nc(-c2ccccc2)n1	81.9*	62.3*	0.4	0.2	-6.89*
Cc1ccc(NC(=O)C2CCCN(S(=O)(=O)c3cnc[nH]3)C2)cc1C (centres undefined)	90.5*	86.0*	0.1	0.1	0.213
CCOc1c2ccc(C(=O)NCC34CC5CC(CC(C5)C3)C4)cc2nn1CC	7.1	25.4	0.7	0.9	-0.279
CCCn1c(=O)c2ccccc2n2c(SCc3c(C(=O)OCC)oc4ccccc34)nnc12	58.9*	64.1*	0.4	0.4	-3.27
CC(C)c1nnc(NC(=O)CCC(=O)NCc2ccco2)s1	-16.4	-6.4	1.1	1.2	-0.292
CCOC(=O)N1CCN(S(=O)(=O)c2ccc(C)c(C)c2C)CC1	99.2*	-6.2	1.1	0	nt
CC(C)(C)OC(=O)NCCCC1=CC2=CC(=O)C(C)(O)C(=O)C2=CO1 (centres undefined)	nt	nt	nt	nt	0.2
O=C(NCc1cn2ccccc2n1)c1ccc2c(c1)OCO2	2.4	11.1	0.9	1	0.615
O=C(NC1CCCCC1)[C@H](CSCc1ccccc1)N1Cc2ccccc2C1=O	nt	nt	nt	nt	-2.72
CC(C)(C)OC(=O)N1CC(O)CC1C(=O)OCC(=O)c1ccccc1 (centres undefined)	nt	nt	nt	nt	0.068
O=C(Nc1ccc2c(c1)nc1n2CCOC1)c1ccccc1	-0.6	-0.2	1	1	-0.167
SMILES	CYP2C19 inh	CYP2C9 inh	CYP2C9 act	CYP2C19 activ	Cav3 T inh
CCCCCCC1C(C#N)=C(N)OC2=C1C(=O)CCC2 (centres undefined)	73.2*	75.3*	0.2	0.3	-1.41
CCc1c(C(=O)Nc2cc(C)cc(C)c2)[nH]c(C)c1C(C)=O	44.3	59.7*	0.4	0.6	-0.487
CCCC(=O)Nc1cccc(NC(=O)c2ccc3c(c2)OCO3)c1	43.8	52.4*	0.5	0.6	0.943
CCOC(=O)C1=C(CSc2nc(-c3ccccc3)ccc2C#N)OC(N)=C(C#N)C1c1ccccc1 (centres undefined)	59.1*	92.3*	0.1	0.4	nt
CCOc1ccc2c(c1)c(C(C)=O)c(C)n2-c1ccccc1	99.0*	99.0*	0	0	-0.0224
CCCCC(=O)Nc1ccc(C(=O)Nc2ccc3c(c2)OCO3)cc1	27.8	40.7	0.6	0.7	0.421
NC(=O)C1=C[C@H](c2ccc(Br)cc2)C[C@H](OCc2ccc(CO)cc2)O1	nt	nt	nt	nt	-0.247
Cn1c(=O)c2c(n(Cc3ccccc3)c1=O)NC(=O)C2CC(=O)NCc1cccc(Cl)c1 (centres undefined)	8.4	36.2	0.6	0.9	-0.12
COc1ccc2nc(N3CCCC3)c(C#N)cc2c1	3.4	24.9	0.8	1	-3.56*
CCc1ccc(N(C(=O)CNC(=O)c2cccs2)C(C(=O)NC(C)(C)C)c2cc(OC)c(OC)c(OC)c2)cc1 (centres undefined)	35.7	41.2	0.6	0.6	-1.33
O=S(=O)(Nc1ccc(N2CCOCC2)cc1)c1ccc2ccccc2c1	92.3*	46.0	0.5	0.1	nt
COc1ccc(C)cc1S(=O)(=O)N(CC(=O)NCc1ccc(Cl)cc1)Cc1ccccc1	72.1*	89.4*	0.1	0.3	-3.31
O=C(NCc1ccc2c(c1)OCO2)c1ccc2c(c1)C(=O)N(Cc1cccnc1)C2=O	7.2	50.6*	0.5	0.9	-1.28
Cc1ccc(S(=O)(=O)c2c(C)nn(C(C)(C)C)c2OC(=O)c2cccs2)cc1	93.9*	90.3*	0.1	0.1	nt
CCOC(=O)N1CCN(CC(=O)Nc2ccc(Oc3ccccc3)cc2)CC1	17.2	20.8	0.8	0.8	-0.0662
Cc1ccc(CS(=O)(=O)CCC(=O)NCCCOC(C)C)cc1	-5.4	10.4	0.9	1.1	nt
Cc1ccc(CNC(=O)C2CC(c3cccc(F)c3)=NO2)cc1 (centres undefined)	nt	nt	nt	nt	-1.84
CCOc1ccc(-c2nc(N)ncc2Oc2cccc(OC)c2)c(O)c1	0.7	-4.3	1	1	0.7
CCOC(=O)c1c(NC(=O)C2c3ccccc3Oc3ccccc32)sc(C(N)=O)c1C	45.6	78.4*	0.2	0.5	nt
COc1ccc(C2C(C#N)=C(SCC(=O)Nc3ccc(C)cc3)NC3=C2C(=O)CC(C)(C)C3)cc1 (centres undefined)	7.9	8.4	0.9	0.9	0.187
CNc1oc(-c2ccc(C)cc2)nc1P(=O)(c1ccccc1)c1ccccc1	24.9	81.0*	0.2	0.8	-4.32*
CCCCOC(=O)n1ccc(C(=O)Nc2ccccc2OC)n1	9.5	-110.6	2.1*	0.9	-0.504
CCCc1nnc(SCC(=O)N2CCCCC2)n1CC1CCCO1 (centres undefined)	0.7	18.6	0.8	1	-0.697
CCOc1cc(NC(=S)NCC2CCCO2)c(OCC)cc1NC(=O)c1cccc(C)c1 (centres undefined)	nt	14.9	0.9	nt	-0.419
Cc1n[nH]c(C)c1S(=O)(=O)N1CCC(C(=O)N2CCn3c2nc2ccccc23)CC1	66.0*	42.5	0.6	0.3	0.314
SMILES	CYP2C19 inh	CYP2C9 inh	CYP2C9 act	CYP2C19 activ	Cav3 T inh
COC(=O)c1cc(Br)c(=O)n(-c2ccccc2F)c1	50.6*	-1.6	1	0.5	-0.0217
S=C(NCc1cccnc1)Nc1ccc(Cl)c(Cl)c1	91.5*	97.9*	0	0.1	-0.404
O=C(NC1CCCCC1)C(c1ccccc1)N(C(=O)Cc1ccsc1)c1ccccc1 (centres undefined)	-3.9	0.7	1	1	-0.346
CCOC(=O)c1c(NC(=O)CSc2nnc(-c3cccnc3)n2Cc2ccco2)sc(C)c1C	43.3	65.7*	0.3	0.6	-2.44
Cc1cccc(-n2c(SCC(=O)NCc3ccco3)nc3ccccc3c2=O)c1	16.3	47.2	0.5	0.8	-0.486
Cc1ccc(-c2nnc3sc(CCc4ccccc4)nn23)cc1	65.4*	76.2*	0.2	0.3	-0.0108
CCCn1nc2cc(C(=O)NCCc3cccs3)ccc2c1OCC	54.2*	34.1	0.7	0.5	0.142
